A3G deaminase: inhibitors of human APOBEC3G DNA deaminase; recombinant A3G, ssDNA deamination FAM/TAMRA fluorescence; actives 0.28% (n = 330,000); Q9HC16; inhibition, % at 20 µM; AID 493012;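 active = inhibition of at least 40% at 20 µM, with no more than 30% in the related APOBEC3A deaminase screen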;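 note: plate controls were DMSO wells with A3G for no effect and wells lacking A3G enzyme for full effect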
APOBEC3A inh: human APOBEC3A DNA deaminase inhibition; inhibition, % at 20 µM; actives 0.41% (n = 330,000); P31941; recombinant A3A, FAM/TAMRA ssDNA deamination fluorescence;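 active = at least 40% inhibition at 20 µM here, with at most 30% in a related deaminase screen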;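 note: plate controls were A3A with DMSO for no effect and wells lacking A3A enzyme for full effect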
Target sequence (P31941 whole entry, looked up): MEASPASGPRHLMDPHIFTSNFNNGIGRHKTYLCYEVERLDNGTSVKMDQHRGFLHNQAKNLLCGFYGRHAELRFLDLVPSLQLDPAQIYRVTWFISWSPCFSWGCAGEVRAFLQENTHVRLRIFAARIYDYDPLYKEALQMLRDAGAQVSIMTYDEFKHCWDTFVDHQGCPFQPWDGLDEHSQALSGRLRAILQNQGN
PHOSPHO1 inh: inhibitors of human PHOSPHO1 phosphatase; inhibition, % at 13.3 µM; Q8TCT1; recombinant PHOSPHO1, absorbance phosphatase assay; actives 1.1% (n = 290,000); in the data active = inhibition above about 60%
ALR inh: human ALR oxidase inhibition via reduced H2O2; P55789; purified ALR, DTT oxidation, H2O2 HRP-luminol luminescence; inhibition, % (concentration not given with the values); actives 3.8% (n = 290,000);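 active = mean replicate inhibition above about 79%, with every replicate also reaching it, limit read from the data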
Target sequence (P55789 whole entry, looked up): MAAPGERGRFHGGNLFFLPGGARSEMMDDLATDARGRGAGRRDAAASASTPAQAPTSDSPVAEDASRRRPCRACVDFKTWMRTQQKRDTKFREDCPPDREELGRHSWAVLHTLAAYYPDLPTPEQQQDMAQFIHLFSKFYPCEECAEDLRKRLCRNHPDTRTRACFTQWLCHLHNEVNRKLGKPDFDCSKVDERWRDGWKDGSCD
aDG glyco up: increases alpha dystroglycan glycosylation; Pro5-aDG cells, alpha-DG glycosylation AlphaScreen (IIH6); 0% Pro5, 100% B10-LARGE cell signal; activation, % at 10 µM; actives 0.22% (n = 360,000); AID 624168;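 active = activation of at least 8% versus controls, or a plate z-score of at least 8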;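 note: Pro5 are CHO cells carrying HIG-tagged alpha-DG that lacks glycosylation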
rCAG binder: binds r(CAG) RNA repeats; r(CAG) RNA repeat, TO-PRO-1 dye displacement fluorescence; inhibition, % at 3 µM; actives 1.3% (n = 370,000); AID 651821;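 active = inhibition above the plate cutoff, the mean of all test compounds on that plate plus 3 SD, cut at about 35% in these data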;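 note: 0% = DMSO alone and 100% = 100 µM mitoxantrone as full dye displacement; higher means more dye released from RNA so lower well fluorescence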
Active calls of the source: *. An excerpt weighted towards active compounds, which were near 5.4% of everything screened.

Screening O=C1/C(=C\c2ccco2)CCC/C1=C\c1ccco1 returned A3G deaminase -4, APOBEC3A inh 87*, PHOSPHO1 inh -9, ALR inh 33, aDG glyco up 0 and rCAG binder 18.
O=[N+]([O-])c1cc2ncccc2c2ncccc12 was read as aDG glyco up 1 and rCAG binder 0.
O=C(NCc1ccc2c(c1)OCO2)c1nc(S(=O)(=O)Cc2ccccc2)ncc1Cl was read as A3G deaminase 6, APOBEC3A inh 0, PHOSPHO1 inh 29, ALR inh 99*, aDG glyco up 0 and rCAG binder 1.
COc1ccc([C@H]2C[C@@H](O)[C@H](n3cc(COC(=O)c4ccccc4)nn3)CN2CC2CCCCC2)cc1 was read as aDG glyco up 0 and rCAG binder 5.
Screening O=C(O)c1cnn(-c2nc(-c3cccc(F)c3)cs2)c1C(F)(F)F returned A3G deaminase -2, APOBEC3A inh 1, PHOSPHO1 inh 15, ALR inh 11, aDG glyco up 0 and rCAG binder 5.
COc1ccc(OCc2n[nH]c(=S)o2)cc1 was read as A3G deaminase -7, APOBEC3A inh -4, PHOSPHO1 inh 88*, ALR inh 22, aDG glyco up 0 and rCAG binder 2.
`CN(C)c1ccc(C(=O)c2ccc(N(C)C)c(N)c2)cc1N` gave A3G deaminase -4, APOBEC3A inh 0, PHOSPHO1 inh 2, ALR inh 95*, aDG glyco up 0 and rCAG binder -6.
`Cc1cc(OCc2cc(C(=O)NCCN3CCCCC3CO)no2)cc(C)c1Cl` (centres undefined) gave A3G deaminase -8, APOBEC3A inh -3, PHOSPHO1 inh 48, ALR inh 1, aDG glyco up 4 and rCAG binder -10.
CC1(C(=O)NS(=O)(=O)C2CC2)CCN(C(=O)c2ccc3ccccc3n2)C1 (centres undefined) was read as aDG glyco up 0 and rCAG binder -1.
`CCOC(=O)C1CCN(C(c2cc3ccc(C)cc3[nH]c2=O)c2nnnn2C2CCCCC2)CC1` (centres undefined) gave A3G deaminase -7, APOBEC3A inh -4, PHOSPHO1 inh 92*, aDG glyco up 0 and rCAG binder 8.
Screening COc1cccc(C2Nc3ccccc3C(=O)N2c2ccc(F)cc2)c1O (centres undefined) returned A3G deaminase -3, APOBEC3A inh -1, PHOSPHO1 inh -7, ALR inh 75, aDG glyco up 0 and rCAG binder 5.
`CCC(CC)C(=O)c1c[nH]c(C(=O)NCCCN2CCOCC2)c1` gave A3G deaminase -10, APOBEC3A inh -1, PHOSPHO1 inh 66*, ALR inh 5, aDG glyco up 0 and rCAG binder -3.
For N#CCC(=O)Nc1ccc(C(=O)NCCc2c[nH]c3ccccc23)cc1 the results were A3G deaminase -9, APOBEC3A inh -6, PHOSPHO1 inh 46, ALR inh 98*, aDG glyco up 0 and rCAG binder 18.
`O=C(NNc1ccc([N+](=O)[O-])cc1)Nc1ccccc1` gave A3G deaminase -6, APOBEC3A inh -3, aDG glyco up 0 and rCAG binder -1.
For COc1ccc(CN2C[C@@]3(O)CC[C@@H](O)[C@@H](OC)[C@@H]3[C@@]2(C)[C@H](O)CC=C(C)C)cc1 the results were rCAG binder -1.
Screening Cc1cc2cc(C=C(C#N)C#N)c(Cl)nc2cc1C returned A3G deaminase -9, APOBEC3A inh -4, PHOSPHO1 inh 2, ALR inh 98*, aDG glyco up 0 and rCAG binder -1.
Cc1ccc(CN2CCCCC(NC(=O)C(C)(C)C)C2=O)cc1 (centres undefined) was read as rCAG binder 0.
COc1ccc2cc(C(=O)NCCCN3CCCC3=O)[nH]c2c1 was read as A3G deaminase -8, APOBEC3A inh -3, PHOSPHO1 inh 45, ALR inh -9, aDG glyco up 0 and rCAG binder -2.
For COc1ccc(-c2n[nH]c(=S)n2/N=C/C=C\c2ccccc2OC)cc1 the results were A3G deaminase 0, APOBEC3A inh -2, PHOSPHO1 inh 66*, aDG glyco up 0 and rCAG binder 14.
Screening Cc1ccc(S(=O)(=O)Nc2cc(C(C)C)c(O)cc2C)cc1 returned A3G deaminase -1, APOBEC3A inh 3, PHOSPHO1 inh 23, ALR inh 97*, aDG glyco up 0 and rCAG binder 1.
`COCCCNC(=O)c1ccc2c(=O)n(CC3CCCO3)c(=S)[nH]c2c1` (centres undefined) gave A3G deaminase -3, APOBEC3A inh -2, PHOSPHO1 inh 48, ALR inh 87*, aDG glyco up 0 and rCAG binder -4.
For O=C(Nc1nc(=O)n(C(=O)c2cccc(C(F)(F)F)c2)s1)c1ccccc1 the results were A3G deaminase -4, APOBEC3A inh -1, PHOSPHO1 inh 20, ALR inh 97*, aDG glyco up 0 and rCAG binder -1.
For COc1ccc(S(=O)(=O)N2CCCCC2)cc1NC(=O)c1ccc([N+](=O)[O-])o1 the results were A3G deaminase -9, APOBEC3A inh 5, PHOSPHO1 inh 32, aDG glyco up 2 and rCAG binder 0.
For COc1ccc(-n2c(SCC(=O)N3CCCC3)nnc2-c2ccncc2)cc1 the results were rCAG binder 3.
O=C(NC1=NCCS1)c1cc(-c2ccc(-c3ccccc3)cc2)nc2ccccc12 was read as A3G deaminase -8, APOBEC3A inh -2, PHOSPHO1 inh -27, ALR inh -10, aDG glyco up -1 and rCAG binder 8.
Screening O=C1c2ccccc2NC(c2ccccc2)N1/N=C/c1ccccc1 (centres undefined) returned A3G deaminase -4, APOBEC3A inh 0, PHOSPHO1 inh 19, ALR inh 4, aDG glyco up 0 and rCAG binder 5.
For O=C(CSc1nncc2ccccc12)Nc1ccccc1 the results were A3G deaminase -6, APOBEC3A inh 0, PHOSPHO1 inh 22, ALR inh 99*, aDG glyco up 0 and rCAG binder 2.
N#C/C(=C(/O)CSc1ccccn1)c1nc2ccccc2s1 was read as A3G deaminase -5, APOBEC3A inh 2, PHOSPHO1 inh -102, ALR inh 82*, aDG glyco up 0 and rCAG binder 3.
Cc1cccc(CN2CCN(C3CN(C4CCCCC4)S(=O)(=O)C3)CC2)c1 (centres undefined) was read as aDG glyco up 0 and rCAG binder 0.
Screening Cc1ccccc1NC(=S)Nn1cnnc1 returned A3G deaminase 5, APOBEC3A inh -2, PHOSPHO1 inh 9, ALR inh 7, aDG glyco up 0 and rCAG binder 0.
COc1ccc(N2CCN(Cc3nc4ccccc4n3C)CC2)cc1 was read as A3G deaminase -2, APOBEC3A inh -2, PHOSPHO1 inh -12, ALR inh 89*, aDG glyco up 0 and rCAG binder -2.
Screening S=c1nn[nH]n1C12CC3CC(CC(C3)C1)C2 returned A3G deaminase 20, APOBEC3A inh -7, PHOSPHO1 inh 102*, ALR inh 7 and aDG glyco up 0.

Screening data: PubChem BioAssay, several laboratories
